The source of these data is PubChem BioAssay AID2685 (National Center for Advancing Translational Sciences (NCATS), 2010).

SMILES strings stand for the structures. “And” between values parts separate entries of the source, which are not always exact repeats. Equal entries are not always repeated. The whole screen tested about 320,000 compounds, of which about 2,100 (0.66%) were called active. Not shown: some 53% with an inconclusive outcome. Calls come from the whole dose curve; as a rule, active = well fitted inhibition curve with a large enough effect in the signal ratio, with a control signal flat (not every such curve was filed as active); inconclusive = small, poorly fitted or top-dose-only effect, or effect the other way, or a change in a side signal; inactive = flat fitted curve, though single readings scatter; the % refers to the signal ratio. Many of the other results were omitted from the sample, so actives are more common in it than they were.
Potency is the fitted concentration of half-maximal effect.

This assay is described as follows: qHTS Assay for Lipid Storage Modulators in Drosophila S3 Cells.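 For cell number change: cells counted by Cell Tracker Red CMTPX staining in the red channel.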 For lipid storage change, negative = inhibition: % is set by controls: 0 for no effect and ±100 for the full control effect. The note with it: BODIPY lipid droplet fluorescence, 18-24 h, cells fed with added oleic acid; cell number change: measured here: cell count max response; series mostly up to 46.1 µM; lipid storage change, negative = inhibition: at the top concentration. Summed up:
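Laser-scanning cytometry quantifies lipid droplet accumulation (500–530 nm total intensity; droplet/cell object ratio) in oleic acid-fed (400 uM added) Drosophila S3 cells treated with a concentration series. 20 uM Triacsin C defined 100% inhibition.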
For the compound `NC(Cc1ccccc1)C(O)(c1ccccc1)c1ccccc1` (stereo not given), the “lipid storage change, negative = inhibition” value is 5.79% (inactive) and the cell number change was -20.2%.

Take `COc1cc(/C=N/n2c(-c3cc(C)[nH]n3)n[nH]c2=S)ccc1O`: the “lipid storage change, negative = inhibition” value is -10.3% (inactive) and the cell number change was 4.27%.

For `CC1(C)CC2CC(C)(CN2C(=O)c2cc(-c3ccc(O)cc3)on2)C1` (stereo not given), the Potency was 0.92 µM (active) and the cell number change is 16.1%.

With `O=C(Cn1ccc(C(F)(F)F)n1)N/N=C/c1ccc2c(c1)OCO2`, the “lipid storage change, negative = inhibition” value is 11.3% (inactive) and the cell number change stood at 4.92%.

For the compound `COc1cc(F)c(C2=CC(=O)C[C@H](c3ccc(F)cc3)C2)cc1F`, the Potency was 0.731 µM (active) and the cell number change is -1.88%.

Turning to `CCN1C(=O)[C@@H]2[C@@H](c3ccc(-c4ccc5c(c4)OCO5)c(OC)c3)N3CCC[C@@]3(C(=O)OC)[C@@H]2C1=O`, the compound was classed as inactive and the cell number change is -1.65%.

With `CC1Nc2ccc(C(=O)NC3CCCCC3)cc2NC1=O` (stereo not given), the Potency was 23.1 µM (active) and the cell number change worked out at 18.4%.

As for `Cc1cccc(CS(=O)(=O)c2ncc(Cl)c(C(=O)Nc3c(C)cccc3C)n2)c1`, the compound was classed as inactive and the cell number change was 14.9%.

Regarding `O=C(COC(=O)/C=C/c1cccs1)Nc1ccccc1Cl`, the “lipid storage change, negative = inhibition” value is -2.77% (inactive) and the cell number change was 11.7%.

As for `CN(C)C(=O)Nc1cnc2ccccc2c1`, the “lipid storage change, negative = inhibition” value was 8.36% (inactive) and the cell number change is 12.4%.

In the case of `COc1ccc(NC2CCCN(C(=O)COc3ccc(C)cc3)C2)cc1` (stereo not given), the Potency was 2.06 µM (active) and the cell number change was found to be -19.8%.

Consider `CCS(=O)(=O)N1Cc2ccccc2CC1C(=O)Nc1ccc(C)cc1` (stereo not given), for which the compound was called inactive.

`O=C(c1ccccc1Cl)N1CCSCC1`: the “lipid storage change, negative = inhibition” value is -5.54% (inactive) and the cell number change came to 2.74%.

Regarding `CCC(C)c1ccc(NC(=O)Nc2cnccn2)cc1` (stereo not given), the “lipid storage change, negative = inhibition” value was -6.7% (inactive) and the cell number change was 13.7%.

As for `COc1cccc(N(C(=O)CS(=O)CC(=O)Nc2ccc(F)cc2)C(C(=O)NC2CCCCC2)c2cccs2)c1` (stereo not given), the “lipid storage change, negative = inhibition” value was -10.8% (inactive) and the cell number change is -4.8%.

Consider `O=C1/C(=N\S(=O)(=O)c2cccs2)C([n+]2cccc(Cc3ccccc3)c2)=C([O-])c2ccccc21`, for which the Potency is 20.6 µM (active) and the cell number change is -9.11%.

Consider `Cc1cc(C)c(C#N)c(OCC(=O)Nc2ccccc2)n1`, for which the “lipid storage change, negative = inhibition” value was 0.134% (inactive) and the cell number change came out at 11.6%.

Consider `CC1(C)c2[nH]c3ccccc3c2C[C@H]2C(=O)N(CCCO)CC(=O)N21`, for which the “lipid storage change, negative = inhibition” value is -9.62% (inactive) and the cell number change stood at 7.32%.

Consider `C#CCOCCOCCOCCNc1nc(N2CCN(C(=O)[C@H](CCC(=O)O)n3cc(C(N)[C@H](C)CC)nn3)CC2)nc(N2CCN(C(=O)[C@H](CCC(=O)O)n3cc(C(N)[C@H](C)CC)nn3)CC2)n1` (stereo not given in full), for which the “lipid storage change, negative = inhibition” value is -5.28% (inactive) and the cell number change is -3.88%.

On to `COc1cc(OC)cc(C(=O)/C=C2\Sc3ccccc3N2C)c1`, for which the “lipid storage change, negative = inhibition” value was 0.116% (inactive) and the cell number change worked out at 2.87%.

`Cc1cccc(-n2ncc3c(NCc4cccnc4)ncnc32)c1`: the “lipid storage change, negative = inhibition” value is 0.0879% (inactive) and the cell number change was found to be -21%.

As for `Cc1cccn2c(=O)c3cc(C(=O)NCCC4=CCCCC4)n(C)c3nc12`, the Potency is 18.4 µM (active) and the cell number change is -17.7%.

Consider `COc1ccc(C(c2sc3nc(C)nn3c2O)N2CCc3ccccc3C2)cc1` (stereo not given), for which the call was inactive.

Turning to `O=C(CN1C(=O)CCS(=O)(=O)c2ccccc21)NCc1ccc2c(c1)OCO2`, the “lipid storage change, negative = inhibition” value is 14.7% (inactive) and the cell number change was -18.6%.

Turning to `CCOc1cccc2cc(C(=O)N3CC(C)OC(C)C3)c(=O)oc12` (stereo not given), the “lipid storage change, negative = inhibition” value is 0.754% (inactive) and the cell number change was -8.03%.

Take `CN1CCN(C(c2ccccc2)c2ccccc2)CC1`: the “lipid storage change, negative = inhibition” value was -13.1% (inactive) and the cell number change is 2.24%.

Consider `Cc1ccccc1-c1nc(CSc2nc3c(c(=O)[nH]2)CCC3)c(C)o1`, for which the “lipid storage change, negative = inhibition” value was 29% (inactive) and the cell number change turned out to be -21.7%.

For `CCn1c(CSCc2ccc(F)cc2)nnc1SCC(=O)NCc1ccccc1`, the call was inactive.

For `CCOC(=O)CC1=NS(=O)(=O)c2ccccc2N1`, the compound was classed as inactive and the cell number change was 8.13%.

For the compound `O=C(Nc1ccc(F)cc1)N1CCCCCC1`, the “lipid storage change, negative = inhibition” value was 11.9% (inactive) and the cell number change was 7.77%.

`COc1ccc(Cl)cc1NC(=O)CN1CCN(Cc2ccccc2)CC1`: the “lipid storage change, negative = inhibition” value was -7.01% (inactive) and the cell number change stood at 1.46%.

Turning to `COc1ccccc1/C=C/C(C)=O`, the “lipid storage change, negative = inhibition” value was 0.161% (inactive) and the cell number change stood at 3.8%.

With `O=C1/C(=N\S(=O)(=O)c2cccs2)C([n+]2ccccc2)=C([O-])c2ccccc21`, the Potency was 20.6 µM (active) and the cell number change was -19.9%.

For the compound `CCC1CCCCN1CCCNC(=O)CCC(=O)N1CCOc2ccccc21` (stereo not given), the “lipid storage change, negative = inhibition” value was -28.6% (inactive) and the cell number change is 10.7%.

As to `O=C(NC(=S)Nc1ccc(S(=O)(=O)Nc2nccs2)cc1)c1ccc(Br)o1`, the “lipid storage change, negative = inhibition” value was 2.23% (inactive).

Turning to `O=C(Nc1nccs1)c1ccccc1Br`, the “lipid storage change, negative = inhibition” value was 8.98% (inactive) and the cell number change stood at 3.63%.

Turning to `O=C(/C=C/c1ccccc1)Nn1c(-c2cccs2)nc2ccccc2c1=O`, the outcome was inactive and the cell number change amounted to 20.7%.

For the compound `COC(=O)C1=C(C)N(Cc2ccccc2)C(=NCc2cccc(Cl)c2)N[C@H]1c1ccccc1`, the Potency result is “inactive”; the cell number change is -18.9% and 6.44%.

In the case of `COc1ccc(-n2nc3c(c2NC(=O)CBr)CSC3)cc1`, the “lipid storage change, negative = inhibition” value was -5.01% (inactive) and the cell number change is 13.3%.

Take `COc1ccc(S(=O)(=O)N2CCCC(C(=O)N3CCOCC3)C2)cc1C` (stereo not given): the call was inactive and the cell number change was 17.1%.

As for `CN(c1ccc(C(=O)N2CCOCC2)cc1)S(C)(=O)=O`, the Potency is 25.9 µM (active) and the cell number change is -14.6%.

Consider `CC(C)c1ccc(CN2C(=O)NC3(CCCCCC3)C2=O)cc1`, for which the Potency is 18.4 µM (active) and the cell number change is 2.7%.

Regarding `CCOc1cc(-c2ccc3c(c2)OCO3)cc(=O)c2c(C)oc(C)c12`, the call was inactive and the cell number change worked out at -26.2%.

On to `C#CCNC(=O)C1=C[C@@H](c2coc3ccccc3c2=O)C[C@@H](OCCCCO)O1`, for which the “lipid storage change, negative = inhibition” value is -3.82% (inactive) and the cell number change was 6.85%.

In the case of `CCOC(=O)c1n[nH]c(=O)c2ccccc12`, the result was inactive and the cell number change is -14.5%.

In the case of `CN1CCN(C(=O)C(=O)c2cn(CC(=O)N3CCCC3)c3ccccc23)CC1`, the “lipid storage change, negative = inhibition” value is -2.97% (inactive) and the cell number change was -8.67%.

Regarding `COc1ccc(NC2CCCN(C(=O)CCN3CCCC3=O)C2)cc1` (stereo not given), the “lipid storage change, negative = inhibition” value is 8.07% (inactive) and the cell number change was 24.3%.
